BioA inh – M. tuberculosis BioA enzyme inhibitors, primary screen, biochemical, plate reader, single point, HTS; inhibition, % at 9.99 µM; purified M. tuberculosis BioA enzyme; AID 602481, 2012; 7,8-diaminopelargonic acid synthase BioA (Mycobacterium tuberculosis); hit rate 0.096% among 360,000; in the data active = inhibition above about 40%
FadD28 FP inh – inhibitors of FadD28 bisubstrate probe binding, primary screen, biochemical, fluorescence polarization, single point. Mycobacterium tuberculosis FadD28 fatty-acid-AMP ligase. inhibition, % at 12.5 µM. hit rate 0.22% among 360,000. AID 588549, 2011; in the data active = inhibition above about 8.5%, passing the limit was not always enough
Rv3671c protease – Rv3671c serine protease inhibitors, primary screen, biochemical, fluorescence polarization, M. tuberculosis H37Rv; P9WHR9; inhibition, % at 5.96 µM; hit rate 0.048% among 320,000; in the data active = inhibition above about 38%;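 note: extracellular domain of Rv3671c used as enzyme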
Target sequence (P9WHR9 whole entry, looked up, the tested form may be a part): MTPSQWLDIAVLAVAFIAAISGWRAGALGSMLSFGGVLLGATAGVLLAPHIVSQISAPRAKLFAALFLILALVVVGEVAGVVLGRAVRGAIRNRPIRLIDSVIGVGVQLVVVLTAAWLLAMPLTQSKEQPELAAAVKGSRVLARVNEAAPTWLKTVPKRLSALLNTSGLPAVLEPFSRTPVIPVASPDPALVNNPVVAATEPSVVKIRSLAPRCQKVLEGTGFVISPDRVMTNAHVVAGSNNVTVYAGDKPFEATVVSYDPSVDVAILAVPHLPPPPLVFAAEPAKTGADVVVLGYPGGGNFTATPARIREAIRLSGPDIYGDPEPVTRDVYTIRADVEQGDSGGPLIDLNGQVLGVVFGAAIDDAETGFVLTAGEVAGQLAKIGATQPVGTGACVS
FBA Mtb inh – Mtb FBA enzyme inhibitors, primary screen, biochemical, fluorescence, strain H37Rv; Fructose-bisphosphate aldolase (Mycobacterium tuberculosis (strain ATCC 25618 / H37Rv)), …; hit rate 2.3% among 360,000; purified M. tuberculosis FBA, fluorescence read-out; inhibition, % at 1 µM; in the data active = inhibition above about 27%
Target sequence (P9WQA3 whole entry, looked up): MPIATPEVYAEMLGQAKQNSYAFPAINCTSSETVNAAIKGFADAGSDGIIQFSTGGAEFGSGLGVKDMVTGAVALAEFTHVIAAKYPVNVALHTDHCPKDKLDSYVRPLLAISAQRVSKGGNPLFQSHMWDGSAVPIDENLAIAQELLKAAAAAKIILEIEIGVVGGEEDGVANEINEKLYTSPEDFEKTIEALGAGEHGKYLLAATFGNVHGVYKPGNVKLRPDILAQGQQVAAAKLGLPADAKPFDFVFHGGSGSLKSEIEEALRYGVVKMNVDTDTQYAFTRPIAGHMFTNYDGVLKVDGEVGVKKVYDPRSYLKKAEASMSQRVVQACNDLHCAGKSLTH
GDH-TPI inh – GDH-TPI coupling enzyme inhibitors, primary screen, artefact control for M. tuberculosis FBA inhibitor project, biochemical, absorbance, full deck. GDH-TPI coupled enzyme counterscreen, NADH absorbance. inhibition, % at 4.8 µM. hit rate 1.2% among 360,000; in the data active = inhibition above about 30%
Of the large screens only hits and unclear results are named; the others gave an inactive call. Shown are actives, neighbours in structure and some others; about 3% of the full set was active somewhere.

O=c1cc(-c2ccc(O)cc2)oc2c1ccc1ccccc12	none (no result: BioA inh)
CCCCC(=O)Nc1ncc2c(n1)CC(C)(C)CC2=O	FBA Mtb inh 147
COc1ccc(NC(=O)N(C)C[C@@H]2OCCCC[C@H](C)Oc3ccc(NS(=O)(=O)c4cn(C)cn4)cc3C(=O)N([C@H](C)CO)C[C@@H]2C)cc1	none (no result: FadD28 FP inh, Rv3671c protease, FBA Mtb inh, GDH-TPI inh)
O=C1N/C(=C/c2ccco2)C(=O)N1Cc1ccccc1F	GDH-TPI inh 33 (no result: BioA inh)
CCCCN(CC)Cc1c(O)ccc2c3c(c(=O)oc12)CCC3	none (no result: BioA inh, FBA Mtb inh)
Cc1cccc(NC(=O)CN2C(=O)N/C(=C\c3ccc(N4CCOCC4)cc3)C2=O)c1	GDH-TPI inh 31
C[C@H](CO)N1C[C@H](C)[C@@H](CN(C)S(=O)(=O)c2cn(C)cn2)Oc2ccc(NC(=O)CCCCCC(=O)Nc3ccccc3N)cc2C1=O	none (no result: FadD28 FP inh, Rv3671c protease, FBA Mtb inh, GDH-TPI inh)
Cc1ccc2[nH]c3c(=O)n(N)c(=O)[nH]c3c2c1	FBA Mtb inh 119
CCOCCCNC(=O)c1ccc2c(c1)ncn2-c1cccc(C)c1	none
O=C(NC(CO)(CO)CO)c1coc(=O)c(Br)c1	GDH-TPI inh 44.4
CN(C)/C=N/c1nc2nccc(-c3cccs3)n2n1	FBA Mtb inh 188.0 (no result: BioA inh)
Cn1c(=O)c2c(nc(Cc3ccc(N)cc3)n2C)n(C)c1=O	none
C=C(C)Cn1c2ccc(NC(=O)NCc3ccc(F)cc3)cc2c(=O)n1C	FBA Mtb inh 190 (no result: Rv3671c protease)
CCCCC1(C)NC(=O)c2c(C)sc(C(=O)OCC)c2N1 (stereo unspecified)	none
O=C(NCc1ccc(F)cc1)C(Cc1ccccc1)NS(=O)(=O)c1cccs1 (stereo unspecified)	FadD28 FP inh 24.6
CC1(C)Cc2c(C#N)c(N3CCN(C(=O)c4ccco4)CC3)nc(Cc3ccccc3)c2CO1	none
N/C(=N\N=C\c1ccc(O)c(O)c1)c1nonc1N	GDH-TPI inh 41 (no result: BioA inh)
C[C@H](CO)N1C[C@H](C)[C@H](CN(C)C(=O)Nc2ccccc2)OCCCC[C@H](C)Oc2ccc(NC(=O)c3ccccc3)cc2C1=O	none (no result: FadD28 FP inh, Rv3671c protease, FBA Mtb inh, GDH-TPI inh)
Nc1nc2nccc(-c3ccco3)n2n1	FBA Mtb inh active (no result: BioA inh)
Cc1cc(N2CCOCC2)ccc1/C=C1\NC(=O)N(CC(=O)Nc2ccc(F)cc2)C1=O	none (no result: BioA inh)
O=C(N/N=C/C(Cl)=C\c1ccccc1)c1cnccn1	BioA inh 45, GDH-TPI inh 66
COC(=O)c1ccccc1-c1ccc(/C=N/Nc2nc(N3CCCC3)nc(N3CCCC3)n2)o1	GDH-TPI inh 61
Cc1ccc(C(=O)/C=C/Nc2ccccn2)cc1	GDH-TPI inh 33.3 (no result: BioA inh)
CCS(=O)(=O)Nc1cccc(-c2nc3cccnc3s2)c1	none (no result: BioA inh)
Oc1c(N=Nc2nn[nH]n2)ccc2ccccc12	FadD28 FP inh 29.8 (no result: BioA inh, Rv3671c protease, GDH-TPI inh)
Cc1cc2nccc(-c3ccco3)n2n1	none (no result: BioA inh)
COc1cc2ccccc2cc1C(=O)Nc1ccc(C)cn1	none
CCOc1cc(-c2nc3ccccc3s2)ccc1O	FBA Mtb inh active
Cc1ccc(C(O)c2nc3ccccc3n2C(C)C)cc1 (stereo unspecified)	none
CCOC(=O)c1ccc2nc(NC(=O)c3cccs3)sc2c1	GDH-TPI inh 37.8
CN(C)CCCNC(=O)/C(=C\C=C\c1ccccc1)NC(=O)c1ccc([N+](=O)[O-])cc1	GDH-TPI inh 33.7 (no result: BioA inh)
CCCN(CCC)CCCNC(=O)c1cc2cc3ccc(OC)cc3nc2o1	FBA Mtb inh active, GDH-TPI inh 31.6
Cc1cc(C=O)c(O)cc1O	GDH-TPI inh 52.2
O=C(C[C@@H]1CC[C@H]2[C@@H](COC[C@@H](O)CN2C(=O)Nc2ccc(Cl)c(Cl)c2)O1)NC1CCC1	none (no result: FadD28 FP inh, Rv3671c protease, FBA Mtb inh, GDH-TPI inh)
O=C(N/N=C/c1cccnc1)/C(=C\c1cccs1)NC(=O)c1ccccc1	GDH-TPI inh 46.7 (no result: BioA inh)
O=[N+]([O-])c1ccc(O)c(/C=N/Nc2ccccn2)c1	GDH-TPI inh 38.0
CC(=O)N1[C@@H]2c3ccc(-c4ccncc4)c(=O)n3C[C@@H]2[C@@H](CO)[C@@H]1C(=O)NCc1ccccc1Cl	none (no result: FadD28 FP inh, Rv3671c protease, FBA Mtb inh, GDH-TPI inh)
C[C@H]1CN([C@@H](C)CO)C(=O)c2cc(NS(C)(=O)=O)ccc2O[C@H]1CN(C)Cc1ccc(-c2ccccc2)cc1	none (no result: FadD28 FP inh, Rv3671c protease, FBA Mtb inh, GDH-TPI inh)
CO[C@@H]1CN(C)C(=O)c2ccc(NC(=O)C3CCC3)cc2OC[C@H](C)N(C(=O)CN(C)C)C[C@@H]1C	none (no result: FadD28 FP inh, Rv3671c protease, FBA Mtb inh, GDH-TPI inh)
COc1ccc(C(=O)OC(C)CN2CCOCC2)cc1OC (stereo unspecified)	FBA Mtb inh 121.4
Cn1c2ccccc2c2c(C(=O)NCC3CCCO3)cn(C3CCCC3)c(=O)c21 (stereo unspecified)	none
Cc1cc(-c2nc3cccnc3s2)ccc1NS(=O)(=O)c1ccc2c(c1)OCCO2	FBA Mtb inh active
CC(C)(C)c1ccc(-n2nc(C#N)c(Cl)cc2=O)cc1	none (no result: BioA inh, Rv3671c protease)
O=C(O)c1ccccc1-c1cc2ccccc2[nH]1	none (no result: BioA inh)
COC(=O)c1oc(-c2ccccc2)nc1C	none (no result: BioA inh)
COc1cc2ccccc2cc1C(=O)N/N=C/c1cccs1	GDH-TPI inh 34.8 (no result: Rv3671c protease)
CC1CCC(C(C)C)C(=O)/C1=C/c1ccc(N)cc1 (stereo unspecified)	GDH-TPI inh 36
C[C@@H]1CN([C@H](C)CO)C(=O)c2cc(NC(=O)Cc3ccccc3)ccc2O[C@@H](C)CCCCO[C@H]1CN(C)S(=O)(=O)c1ccc(Cl)cc1	none (no result: FadD28 FP inh, Rv3671c protease, FBA Mtb inh, GDH-TPI inh)
COc1ccc(NC(=O)CN(C)C(=O)c2cc(-c3ccc(Cl)cc3)nc3ccccc23)cc1	none (no result: BioA inh)
Cn1ccc2c(-c3ccc(C(N)=O)cc3)cc3c(c21)C1CCC3O1 (stereo unspecified)	none (no result: Rv3671c protease, GDH-TPI inh)
COc1ccc2nc(N3C(=O)CNC3=S)sc2c1	GDH-TPI inh 64
CN(C)S(=O)(=O)c1cccc(NC(=O)COC(=O)c2cc(-c3cccc(Br)c3)nc3ccccc23)c1	GDH-TPI inh 32 (no result: BioA inh)
O=C(O)COc1ccc2c(-c3ccccc3)cc(=O)oc2c1	none
COc1ccc(C(=O)/C=C/Nc2ccc([N+](=O)[O-])cc2C)c(OC)c1	none
Cc1nc2c(c3c1[nH]c1ccccc13)C(O)CC(C)(C)C2 (stereo unspecified)	FBA Mtb inh 120 (no result: BioA inh)
O=C(Nc1ccccc1F)N[C@H]1CC[C@@H](CCNC(=O)C2CCC2)O[C@@H]1CO	none (no result: FadD28 FP inh, Rv3671c protease, FBA Mtb inh, GDH-TPI inh)
CCOC(=O)CC1C(=O)NCCN1C(=O)c1ccc(Cl)cc1 (stereo unspecified)	none
CNc1ccc(/C=C(\CCC(=O)O)c2nc3ccccc3s2)cc1[N+](=O)[O-]	GDH-TPI inh 35 (no result: BioA inh)
CCc1ccc(C2=NN(c3ccc(S(N)(=O)=O)cc3)C(c3ccc(F)cc3)C2)cc1 (stereo unspecified)	FBA Mtb inh active (no result: BioA inh)
Cc1noc(C)c1S(=O)(=O)Nc1ccc2c(c1)C(=O)N([C@@H](C)CO)C[C@H](C)[C@H](CN(C)S(=O)(=O)c1ccccc1)OCCCC[C@@H](C)O2	none (no result: FadD28 FP inh, Rv3671c protease, FBA Mtb inh, GDH-TPI inh)
CCOC(=O)c1cc(C(=O)OCC)c2ccccn2c1=O	FBA Mtb inh active (no result: BioA inh)
CCOc1cc(/C=C2/NC(=O)N(CC(=O)Nc3cccc(C)c3)C2=O)ccc1O	FadD28 FP inh 16

Screening results (PubChem BioAssay)
